This is an account of results in PubChem BioAssay (EPA / NIEHS).

Active and inactive are the calls of the source. How the source made its calls: active means hit-call score of the fitted dose curve at least 0.9, where 1 is the maximum; inactive means score below 0.9.

What is called AC50 is the concentration at which the activity in the assay is half-maximal.

A short description of assay [1]: ATG_CRE_CIS: Attagene CIS-FACTORIAL HepG2 Assay for human cAMP Responsive Element (CRE) binding protein 3 (AID 2282926). Particulars: HepG2 CRE cis-reporter, Attagene multiplexed mRNA; actives raise or lower the signal. A digest of the protocol:
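Endogenous transcription factor activity read via CRE-regulated reporter transcripts in transfected HepG2 cells. After 24 h exposure, RNA was reverse-transcribed, amplified, fluorescently labelled and sized by capillary electrophoresis; gain or loss fitted against DMSO.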

The target in assay [2] is CCAAT/enhancer-binding protein beta (Homo sapiens) (UniProt P17676). In words: ATG_C_EBP_CIS: Attagene CIS-FACTORIAL HepG2 Assay for human CCAAT/Enhancer Binding Protein (C/EBP) beta (AID 2282927). Particulars: HepG2 Attagene cis-factorial transcription factor reporter; actives raise or lower the signal. The essentials:
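Endogenous transcription factor activity in human liver HepG2 cells is inferred from induction of a CEBPB-linked reporter mRNA. Exposure lasts 24 h; activity is fitted in both directions relative to DMSO.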

Assay [3] can be described thus: ATG_CMV_CIS: Attagene CIS-FACTORIAL HepG2 Assay for human CMV (Internal Marker) (AID 2282928).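 Further: endpoint acts as a background internal control marker rather than a target.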 Particulars: HepG2 CMV promoter reporter, transcription factor profiling; actives raise or lower the signal. A digest of the protocol: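 Readout: fluorescent reporter cDNA fragments separated by capillary electrophoresis after RT-PCR and HpaI cut. Cells: HepG2 carrying transfected cis-promoter reporter constructs, dosed 24 h. Endpoint serves as background internal-marker control, fit bidirectionally versus DMSO.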

Assay [4] in a line: ATG_AP_1_CIS: Attagene CIS-FACTORIAL HepG2 Assay for human Activator Protein 1 (AP-1) (AID 2282931). Particulars: HepG2 Attagene cis-factorial AP-1 reporter mRNA; actives raise or lower the signal. The essentials: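 Reporter transcripts were measured 24 h after dosing by RT-PCR and capillary electrophoresis of fluorescent fragments. Cells: HepG2 carrying transfected cis-regulated reporter constructs reading endogenous factor activity. Gain or loss fitted against DMSO.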

The nature of assay [5]: ATG_AP_2_CIS: Attagene CIS-FACTORIAL HepG2 Assay for human Activator Protein 2 (AP-2) (AID 2282932). Particulars: HepG2 AP-2 cis-reporter, Attagene transcription factor profiling; actives raise or lower the signal. The essentials:
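Transiently transfected HepG2 cells are exposed to chemical for 24 h. Reporter transcripts are then measured as fluorescence following RT-PCR and capillary separation, and gain- or loss-of-signal is fitted relative to DMSO.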

Assay [6] can be described thus: ATG_BRE_CIS: Attagene CIS-FACTORIAL HepG2 Assay for human Bone Morphogenetic Protein (BMP) Response Element (BRE) (AID 2282933). Particulars: HepG2 BMP response element reporter, Attagene transcription factor profiling; actives raise or lower the signal. The essentials: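 Endogenous transcription factor activity read in transiently transfected HepG2 cells after 24 h chemical exposure. Bidirectional curve fitting against DMSO; readout is reporter transcript level by RT-PCR with capillary electrophoresis of labelled products.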

The target of assay [7] is Transcription factor E2F1 (Homo sapiens) (UniProt Q01094). Description: ATG_E2F_CIS: Attagene CIS-FACTORIAL HepG2 Assay for human E2F Transcription Factor 1 (AID 2282935). Particulars: HepG2 Attagene cis-reporter, E2F reporter RNA transcripts; actives raise or lower the signal. A digest of the protocol:
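Fluorescent RT-PCR products, digested with HpaI for 2 h at 37 C, are separated by capillary electrophoresis. Source RNA comes from transfected HepG2 cultures treated for 24 h.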

A short description of assay [8]: ATG_E_Box_CIS: Attagene CIS-FACTORIAL HepG2 Assay for human Enhancer Box (E-box) (AID 2282936). Particulars: HepG2 E-box cis-reporter transcription, actives raise or lower the signal. A digest of the protocol:
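Fluorescent reporter fragments separated by capillary electrophoresis gave the signal; mRNA came from HepG2 cells transfected with cis-element reporters and treated 24 h. Curves fitted bidirectionally relative to DMSO controls.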

Assay [9] is described as follows: ATG_M_61_CIS: Attagene CIS-FACTORIAL HepG2 Assay for M61 Transcription Factor (Internal Marker) (AID 2282937). Particulars: HepG2 Attagene CIS-FACTORIAL M61 internal marker reporter; actives raise or lower the signal. The essentials: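 Readout: fluorescent reporter mRNA fragments resolved by capillary electrophoresis after RT-PCR. Transiently transfected human HepG2 cells carried MRTU constructs reporting endogenous TF activity; 24 h chemical exposure; gain or loss of signal fitted relative to DMSO.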

Assay [10] in a line: ATG_EGR_CIS: Attagene CIS-FACTORIAL HepG2 Assay for human Early Growth Response 1 (EGR1) (AID 2282938). Particulars: HepG2 Attagene CIS-FACTORIAL EGR reporter mRNA; actives raise or lower the signal. The essentials:
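Read-out: fluorescent reporter-mRNA fragments resolved by capillary electrophoresis after RT-PCR, 24 h post-dose in transiently transfected HepG2. Endogenous transcription-factor activity reported via cis-element-regulated reporter units; gain or loss fitted relative to DMSO.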

Assay [11] in a line: ATG_M_19_CIS: Attagene CIS-FACTORIAL HepG2 Assay for M19 Transcription Factor (Internal Marker) (AID 2282939). Particulars: HepG2 Attagene CIS-FACTORIAL M19 internal marker reporter; actives raise or lower the signal. A digest of the protocol: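 Internal marker readout, fitted in both directions against DMSO, from HepG2 cells carrying transfected cis-element reporter constructs; RT-PCR and capillary electrophoresis of reporter mRNA after 24 h exposure.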

Assay [12] in a line: ATG_GATA_CIS: Attagene CIS-FACTORIAL HepG2 Assay for human GATA Binding Protein (AID 2282944). Particulars: HepG2 GATA cis-element reporter, Attagene multiplex mRNA; actives raise or lower the signal. A digest of the protocol: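 Reporter transcripts from a GATA cis-regulated unit, among multiplexed reporters in transfected HepG2 cells, were measured by RT-PCR with capillary electrophoresis after 24 h dosing. Induction or loss scored relative to DMSO.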

Assay [13] is described as follows: ATG_GLI_CIS: Attagene CIS-FACTORIAL HepG2 Assay for human Zinc Finger Protein GLI1 (AID 2282945). Particulars: HepG2, Attagene cis-factorial reporter mRNA, GLI element; actives raise or lower the signal. The essentials: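 Bidirectional curve fits relative to DMSO, using reporter mRNA levels from RT-PCR plus capillary electrophoresis. Cells were HepG2 transiently carrying cis-regulated reporter constructs, harvested 24 h after dosing.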

Assay [14] is described as follows: ATG_ISRE_CIS: Attagene CIS-FACTORIAL HepG2 Assay for human Interferon Regulatory Factor 1 (IRF1) binding to an Interferon-Stimulated Response Element (ISRE) (AID 2282948). Particulars: HepG2 ISRE cis-reporter (Attagene), mRNA transcription readout; actives raise or lower the signal. A digest of the protocol: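 Read-out: fluorescent RT-PCR products resolved by capillary electrophoresis, reporting endogenous transcription factor activity via ISRE-driven reporter mRNA in transfected HepG2 cells dosed for 24 h; gain or loss fitted relative to DMSO.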

Assay [15] in a line: ATG_M_32_CIS: Attagene CIS-FACTORIAL HepG2 Assay for M32 Transcription Factor (Internal Marker) (AID 2282949).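 Further: background control marker of the multiplexed CIS panel rather than a real target.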 Particulars: HepG2 Attagene cis-factorial M32 reporter, mRNA; actives raise or lower the signal. The essentials: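 Transient MRTU transfection of HepG2; 24 h compound treatment; TriZol RNA, oligo(dT) RT, reporter PCR, 6-FAM primer extension, HpaI cut, CE. Gain/loss of signal vs DMSO.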

A short description of assay [16]: ATG_MRE_CIS: Attagene CIS-FACTORIAL HepG2 Assay for human Metal Responsive Element (MRE) (AID 2282954). Particulars: HepG2 MRE cis-reporter transcription, Attagene multiplex; actives raise or lower the signal. The essentials:
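Multiplexed cis-reporter assay in human HepG2 liver cells, 24 h incubation with test chemical. Reporter transcripts measured by RT-PCR and capillary electrophoresis; values from bidirectional curve fitting versus DMSO.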

For assay [17], the target named is Paired box protein Pax-6 (Homo sapiens) (UniProt P26367). In words: ATG_Pax6_CIS: Attagene CIS-FACTORIAL HepG2 Assay for human Paired Box 6 (PAX6) (AID 2282956). Particulars: HepG2 CIS-FACTORIAL PAX6 reporter transcription, RNA readout; actives raise or lower the signal. The essentials: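 Readout: reporter transcript fluorescence after RT-PCR and capillary electrophoresis. Cells: HepG2, transiently transfected with cis-regulated MRTUs. Exposure 24 h. Gain or loss of signal fitted bidirectionally relative to DMSO.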
Chain of Paired box protein Pax-6 (Homo sapiens) (P26367 whole entry, looked up): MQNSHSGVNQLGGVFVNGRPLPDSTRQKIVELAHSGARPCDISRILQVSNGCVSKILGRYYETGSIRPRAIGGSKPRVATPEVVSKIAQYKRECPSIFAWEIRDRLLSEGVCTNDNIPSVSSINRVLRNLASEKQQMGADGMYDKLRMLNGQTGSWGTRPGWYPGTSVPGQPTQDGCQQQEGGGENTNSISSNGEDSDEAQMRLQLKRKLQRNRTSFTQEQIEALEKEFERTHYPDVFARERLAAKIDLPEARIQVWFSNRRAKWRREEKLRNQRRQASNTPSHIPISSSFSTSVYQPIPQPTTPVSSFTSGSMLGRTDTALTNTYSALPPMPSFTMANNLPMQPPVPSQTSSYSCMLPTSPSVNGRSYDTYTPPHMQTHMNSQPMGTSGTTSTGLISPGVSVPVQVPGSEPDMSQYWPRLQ

Assay [18] can be described thus: ATG_PXRE_CIS: Attagene CIS-FACTORIAL HepG2 Assay for human Pregnane X Receptor Element (PXRE) (AID 2282957). Particulars: HepG2 Attagene CIS-FACTORIAL PXRE reporter, mRNA; actives raise or lower the signal. A digest of the protocol: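 Reporter transcripts under endogenous PXR-responsive cis-regulation quantified from total RNA of transfected HepG2 cells 24 h post-dosing, via RT-PCR with fluorescent primer extension and capillary electrophoresis. Gain or loss of signal fitted against DMSO baseline.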

In assay [19] the target is Transcription factor Sp1 (Homo sapiens) (UniProt P08047). Description: ATG_Sp1_CIS: Attagene CIS-FACTORIAL HepG2 Assay for human Specificity Protein 1 (Sp1) (AID 2282961). Particulars: HepG2 Sp1 cis-reporter transcription, actives raise or lower the signal. A digest of the protocol: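 Read-out: fluorescence of 6-FAM-labeled, HpaI-digested RT-PCR products separated by capillary electrophoresis. HepG2 cells carried transfected cis-element reporter units and were exposed to chemicals for 24 h; gain or loss of signal fitted relative to DMSO.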
Chain of Transcription factor Sp1 (Homo sapiens) (P08047 whole entry, looked up): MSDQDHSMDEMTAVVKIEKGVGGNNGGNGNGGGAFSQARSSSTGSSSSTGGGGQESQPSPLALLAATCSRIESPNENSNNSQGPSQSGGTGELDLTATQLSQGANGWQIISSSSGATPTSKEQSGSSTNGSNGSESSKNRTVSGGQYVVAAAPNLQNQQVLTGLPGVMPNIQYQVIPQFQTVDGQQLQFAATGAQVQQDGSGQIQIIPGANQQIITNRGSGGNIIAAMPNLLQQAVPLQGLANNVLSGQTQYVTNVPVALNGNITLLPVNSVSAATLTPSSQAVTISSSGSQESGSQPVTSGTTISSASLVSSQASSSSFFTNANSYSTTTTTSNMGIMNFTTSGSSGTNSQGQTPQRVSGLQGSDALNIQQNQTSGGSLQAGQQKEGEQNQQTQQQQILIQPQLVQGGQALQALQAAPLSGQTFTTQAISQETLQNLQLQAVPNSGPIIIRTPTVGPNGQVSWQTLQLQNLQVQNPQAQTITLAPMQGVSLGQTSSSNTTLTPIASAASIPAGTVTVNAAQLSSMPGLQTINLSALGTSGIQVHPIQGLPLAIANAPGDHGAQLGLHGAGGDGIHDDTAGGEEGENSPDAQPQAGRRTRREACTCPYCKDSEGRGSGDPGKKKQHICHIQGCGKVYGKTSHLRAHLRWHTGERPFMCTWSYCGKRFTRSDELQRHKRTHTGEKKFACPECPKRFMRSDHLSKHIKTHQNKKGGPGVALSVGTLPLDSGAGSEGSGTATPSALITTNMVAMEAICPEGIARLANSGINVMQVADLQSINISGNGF

Assay [20] deals with Signal transducer and activator of transcription 3 (Homo sapiens) (UniProt P40763). In words: ATG_STAT3_CIS: Attagene CIS-FACTORIAL HepG2 Assay for human Signal Transducer and Activator of Transcription 3 (STAT3) (AID 2282963). Particulars: HepG2, Attagene cis-factorial STAT3 reporter transcription; actives raise or lower the signal. A digest of the protocol:
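Cis-factorial format: endogenous transcription factors in HepG2 drive transfected reporter units. After 24 h treatment, reporter RNA was reverse-transcribed, amplified, FAM-labelled and HpaI-digested before CE analysis; activity scored in both directions against DMSO.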

Chain of Transcription factor E2F1 (Homo sapiens) (Q01094 whole entry, looked up): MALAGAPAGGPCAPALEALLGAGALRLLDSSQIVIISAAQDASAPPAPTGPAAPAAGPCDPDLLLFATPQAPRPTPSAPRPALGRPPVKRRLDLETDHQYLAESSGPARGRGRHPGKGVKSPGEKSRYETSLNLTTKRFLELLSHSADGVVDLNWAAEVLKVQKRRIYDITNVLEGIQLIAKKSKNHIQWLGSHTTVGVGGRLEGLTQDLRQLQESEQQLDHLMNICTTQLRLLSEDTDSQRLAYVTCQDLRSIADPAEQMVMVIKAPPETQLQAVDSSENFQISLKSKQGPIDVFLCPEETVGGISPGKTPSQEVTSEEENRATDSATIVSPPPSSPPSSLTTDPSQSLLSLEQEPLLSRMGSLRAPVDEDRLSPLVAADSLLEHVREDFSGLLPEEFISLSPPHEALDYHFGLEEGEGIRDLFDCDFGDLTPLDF
Chain of Signal transducer and activator of transcription 3 (Homo sapiens) (P40763 whole entry, looked up): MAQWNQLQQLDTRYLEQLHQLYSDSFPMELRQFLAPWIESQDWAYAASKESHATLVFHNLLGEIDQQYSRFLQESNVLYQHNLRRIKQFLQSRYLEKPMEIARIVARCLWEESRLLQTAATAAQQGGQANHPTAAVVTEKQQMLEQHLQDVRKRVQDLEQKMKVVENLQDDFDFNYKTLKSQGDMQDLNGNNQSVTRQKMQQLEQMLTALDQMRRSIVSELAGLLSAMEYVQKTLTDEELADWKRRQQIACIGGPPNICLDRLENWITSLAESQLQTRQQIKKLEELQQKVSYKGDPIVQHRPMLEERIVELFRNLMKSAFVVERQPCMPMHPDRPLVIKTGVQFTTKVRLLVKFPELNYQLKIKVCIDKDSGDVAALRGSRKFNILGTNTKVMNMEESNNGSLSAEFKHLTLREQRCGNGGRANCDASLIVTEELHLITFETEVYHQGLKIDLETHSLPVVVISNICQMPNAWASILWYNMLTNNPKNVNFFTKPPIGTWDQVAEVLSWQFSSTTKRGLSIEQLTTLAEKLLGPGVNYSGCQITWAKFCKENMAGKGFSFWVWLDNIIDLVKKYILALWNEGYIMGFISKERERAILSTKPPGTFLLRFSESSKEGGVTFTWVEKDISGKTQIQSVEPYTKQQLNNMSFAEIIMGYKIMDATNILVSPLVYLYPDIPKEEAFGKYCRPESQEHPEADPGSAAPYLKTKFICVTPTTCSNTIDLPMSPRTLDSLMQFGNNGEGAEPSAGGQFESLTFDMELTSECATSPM
Chain of CCAAT/enhancer-binding protein beta (Homo sapiens) (P17676 whole entry, looked up): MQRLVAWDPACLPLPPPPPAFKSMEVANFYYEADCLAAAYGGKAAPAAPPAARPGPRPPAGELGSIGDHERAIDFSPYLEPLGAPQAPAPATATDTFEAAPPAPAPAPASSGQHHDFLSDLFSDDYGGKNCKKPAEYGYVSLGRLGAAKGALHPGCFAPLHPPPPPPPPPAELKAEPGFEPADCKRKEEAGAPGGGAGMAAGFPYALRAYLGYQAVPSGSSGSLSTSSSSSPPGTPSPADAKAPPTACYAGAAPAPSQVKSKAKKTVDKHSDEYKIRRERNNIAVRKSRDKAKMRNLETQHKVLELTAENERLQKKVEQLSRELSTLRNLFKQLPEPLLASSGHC

Consider `OCCN(CCO)c1cccc(Cl)c1`, for which the outcome in assay [1], in assay [2], in assay [3], in [4], in assay [5] and in assay [6] was inactive. The molecule was classed as inactive in [7], in [8], in assay [9], in assay [10], in assay [11] and in assay [12]. Moreover, the molecule was called inactive in assay [13], in [14], in assay [15], in assay [16], in assay [17] and in assay [19]. The call in assay [20] was inactive. Also, the AC50 in [18] is 52.4 µM (active).

Consider `CN(C)CCC(c1ccc(Cl)cc1)c1ccccn1` (stereo not given), for which the result in [1], in assay [2], in assay [3], in [4], in [5] and in [6] was inactive. The call in assay [7], in assay [8], in assay [9], in [10], in assay [11] and in [12] was inactive. The call in assay [13], in assay [15], in assay [16], in [17], in assay [18] and in [19] was inactive. In assay [20], the molecule was classed as inactive. For the same molecule, the AC50 in assay [14] is 125 µM (active).

In the case of `CCCOCCC`, the outcome in assay [1], in assay [2], in assay [3], in assay [4], in [5] and in assay [6] was inactive. Besides, the call in assay [7], in assay [8], in assay [9], in [10], in assay [11] and in [12] was inactive. For the same molecule, the molecule was classed as inactive in assay [13], in assay [14], in [15], in assay [16], in assay [17] and in assay [18]. The molecule was classed as inactive in [19] and in assay [20].

As to `O=C1NC(=O)C2CC=CCC12` (stereo not given), the outcome in assay [1], in assay [2], in assay [3], in assay [4], in assay [5] and in assay [6] was inactive. The call in assay [7], in assay [8], in assay [9], in assay [10], in [11] and in assay [12] was inactive. Also, the molecule was called inactive in assay [13], in assay [14], in assay [15], in assay [16], in assay [17] and in assay [18]. For the same molecule, the call in assay [19] and in [20] was inactive.

Turning to `Brc1ccc(Oc2ccc(Br)cc2)cc1`, the outcome in assay [1], in assay [2], in assay [5], in assay [7], in [8] and in [9] was inactive. Also, the molecule was classed as inactive in assay [10], in [11], in assay [12], in assay [13], in [14] and in assay [15]. Moreover, the result in assay [16], in assay [17], in [19] and in assay [20] was inactive. For the same molecule, the half-maximal activity concentration (AC50) was 40.4 µM (active) in [3], 56.5 µM (active) in assay [4], 86.9 µM (active) in assay [6] and 27.3 µM (active) in assay [18].

As to `C=C1CC[C@H]2C[C@@H]1C2(C)C`, the AC50 in [1] is 26 µM (active); in [6] it was 26.1 µM (active); in assay [18] it was 11.5 µM (active). Further, the outcome in [2], in [3], in [4], in [5], in assay [7] and in assay [8] was inactive. Further, the molecule was called inactive in [9], in assay [10], in [11], in assay [12], in assay [13] and in assay [14]. Also, the call in [15], in assay [16], in [17], in [19] and in assay [20] was inactive.

As for `O=C(OCc1ccccc1)c1ccccc1`, the result in assay [1], in assay [2], in assay [3], in assay [4], in assay [5] and in assay [6] was inactive. Also, the call in [7], in [8], in assay [9], in [10], in [11] and in assay [12] was inactive. Besides, the molecule was classed as inactive in [13], in assay [14], in assay [15], in assay [16], in assay [17] and in assay [19]. Further, the call in assay [20] was inactive. For the same molecule, the AC50 in assay [18] is 26.4 µM (active).
